High-throughput results deposited in PubChem by National Center for Advancing Translational Sciences (NCATS).
Tau ThT inhib = qHTS for Inhibitors of Tau Fibril Formation, Thioflavin T Binding | recombinant tau K18 P301L, heparin-induced fibrillization, ThT fluorescence | 270,000 tested, 2.1% active | Potency, µM (highest dose often 57.4 µM), inactives show at the highest dose activity, negative = inhibition, actives largely listed as inhibitors | Microtubule-associated protein tau (Homo sapiens), P10636 | AID 1460, 2008; also: nearly all actives have a fitted effect of over 55% in size
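Fibril formation assay: tau K18 P301L at 15 uM with trace Alexa 594 label, heparin inducer 20 uM, pH 7 sodium acetate buffer, 37 C for 6 hr; endpoint ThT signal.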
RGS12 GoLoco inh = qHTS Assay for Inhibitors of RGS12 GoLoco Motif Activity (Red Fluorophore); Guanine nucleotide-binding protein G(i) subunit alpha-1 (Homo sapiens), P63096; 230,000 tested, 0.44% active; Potency, µM (top dose mostly 61.6 µM), inactives show top-dose activity, negative = inhibition, actives largely listed as inhibitors; Gai1:RGS12 GoLoco peptide FP, rhodamine, 10 min; active = well fitted inhibition curve with a large enough effect, not every such curve was filed as active; inactive = no such curve, though single readings can be large or run the other way; also: nearly all actives have a fitted effect of over 30% in size
TRb SRC2 PPI = qHTS for Inhibitors of the Interaction of Thyroid Hormone Receptor and Steroid Receptor Coregulator 2; Thyroid hormone receptor beta (Homo sapiens), P10828; TRbeta-SRC2 peptide binding, fluorescence polarization; receptor liganded with 1 µM T3; Potency, µM (series often up to 106 µM), for the others: at the top dose activity change, negative = inhibition, most hits filed as inhibitors; 280,000 tested, 0.065% active;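 also: plate controls were bound peptide for no effect and peptide without receptor for full effect; nearly all actives have a fitted effect of over 50% in size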
Target sequence (P10828 whole entry, looked up): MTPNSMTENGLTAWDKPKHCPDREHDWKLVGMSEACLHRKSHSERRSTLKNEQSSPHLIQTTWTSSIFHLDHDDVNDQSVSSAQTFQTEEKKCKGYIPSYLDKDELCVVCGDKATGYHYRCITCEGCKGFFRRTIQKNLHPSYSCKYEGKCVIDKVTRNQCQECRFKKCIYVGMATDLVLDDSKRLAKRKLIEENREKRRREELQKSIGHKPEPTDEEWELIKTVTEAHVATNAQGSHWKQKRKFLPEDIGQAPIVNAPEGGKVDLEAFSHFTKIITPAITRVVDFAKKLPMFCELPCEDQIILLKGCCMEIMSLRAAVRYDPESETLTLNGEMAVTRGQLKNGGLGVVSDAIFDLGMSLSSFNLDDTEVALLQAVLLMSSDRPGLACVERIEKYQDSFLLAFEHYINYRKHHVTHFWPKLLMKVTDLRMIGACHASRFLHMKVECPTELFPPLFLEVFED
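Polarization signal, normalized between peptide-alone and full complex controls, measured compound effects on T3-liganded human TRb LBD (0.6 uM) binding 20 nM Texas Red SRC2 peptide after 5 hr.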
TexasRed fluor = Total Fluorescence Counterscreen for Inhibitors of the Interaction of Thyroid Hormone Receptor and Steroid Receptor Coregulator 2. TRb/SRC2 Texas Red total fluorescence interference. Potency, µM (series often up to 106 µM), for inactives: at the top dose fluorescence change, negative = quenching. 280,000 tested, 0.29% active. AID 1479, 2009; active = well fitted curve in either direction with a large enough effect; inconclusive = small, poorly fitted or top-dose-only effect
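Human TRb ligand-binding domain at 0.6 uM with 20 nM Texas Red SRC2 peptide in Tris buffer containing 1 uM T3 and 5% DMSO, incubated with compound 5 h at ambient temperature. Total fluorescence (555/632 nm) calculated as parallel + 2 × perpendicular.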
Tau fluor counter = Counterscreen qHTS for Inhibitors of Tau Fibril Formation, Fluorescence Polarization | Potency, µM (top dose mostly 57.7 µM), without a hit: at the top dose activity change, negative = decrease | 280,000 tested, 0.93% active | tau K18 P301L (four-repeat tau fragment) Alexa594 fluorescence, heparin fibrillization; also: nearly all actives have a fitted effect of over 55% in size
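Human K18 P301L tau (15 uM unlabeled plus 0.24 uM Alexa 594-labeled, final) in 100 mM sodium acetate pH 7 was mixed with compound and 20 uM heparin and incubated 6 hr at 37 C.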
Tau FP inhib = qHTS for Inhibitors of Tau Fibril Formation, Fluorescence Polarization. 280,000 tested, 0.39% active. K18 P301L tau heparin fibrillization, Alexa594 FP, 6 h. Potency, µM (series often up to 57.7 µM), without a hit: top-dose activity, negative = inhibition, usual class: inhibitors. Microtubule-associated protein tau (Homo sapiens), P10636. AID 1468, 2008; also: nearly all actives have a fitted effect of over 55% in size
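Compound effects on tau fibrillization are measured by Alexa 594 fluorescence polarization (ex 555, em 632 nm). K18 P301L tau is used at 15 uM with 0.24 uM labeled tracer, and 20 uM heparin induces aggregation over 6 hr at 37 C.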
* = called active by the depositor; u = inconclusive; x = not tested or not shown; [ ] = dose if it differs, or a comment. This is a sample that favours compounds with a hit; in the whole collection about 3.2% have one here. Unless noted, calls follow the shape of the dose curve; as a rule, active = well fitted curve in the direction sought with a large enough effect; inconclusive = small, poorly fitted or top-dose-only effect, or another doubt; inactive = no such curve, though single readings can be large; an effect the other way counts as inactive or inconclusive. Unless noted, % is scaled to controls: 0 for no effect and ±100 for the full control effect; potency is read from the fitted curve at half-maximal effect.

SMILES | Tau ThT inhib | RGS12 GoLoco inh | TRb SRC2 PPI | TexasRed fluor | Tau fluor counter | Tau FP inhib
COc1cc(N/N=C/c2ccc(N(C)C)cc2)ncn1 | u | 19% | 1% | -1% | u | 10%
COc1ccc(Cl)cc1NC(=O)c1c(NCc2ccc(C)o2)sc2c1CCCCC2 | u | x | 0% | -2% | -21% | -12%
COC(=O)/C(=C/Nc1ccccc1)[N+](=O)[O-] | -13% | -15% | -5% | 1% | -7% | -3%
CCCCCCCC1=Cc2ccccc2C(C(C(=O)OC)C(=O)OC)N1C(=O)OC (stereo unspecified) | -12%[11.5 µM] | 0%[14.2 µM] | 6%[11.2 µM] | -18%[11.2 µM] | -16%[11.6 µM] | -5%[11.6 µM]
O=C1C(Cl)=C(N2CCC(C(=O)O)CC2)C(=O)c2ccccc21 | 4.5µM* | 4% | u | -24% | 10µM*[quencher] | 11µM*
CC(C)[C@@H](CC(=O)N[C@@H]1CCNC[C@H]1C(=O)N[C@H](CC(=O)N[C@@H](CCC(=O)O)CC(=O)O)Cc1c[nH]c2ccccc12)NC(=O)C[C@H](CO)NC(=O)[C@@H]1CNCC[C@H]1N | -16% | 2% | -1% | 1% | -6% | 0%
Cc1c2ccccc2c(CSC(=N)N)c2ccccc12 | 13µM* | 5%[14.2 µM] | -8% | -3% | -28% | u
O=CN/C=C/c1cc(O)ccc1O | 25µM* | -21% | -2% | -9% | 28µM*[quencher] | u
CC(=O)NNc1nc(-c2ccccc2)cs1 | 18µM* | 20% | 0% | -2% | u | u
CCOc1ccccc1NC(=O)c1c(NCc2cccs2)sc2c1CCC(C)C2 (stereo unspecified) | -15% | x | -3% | -1% | -22% | 0%
CCC1C/C(=C\c2cccnc2)C(=O)/C(=C/c2cccnc2)C1 (stereo unspecified) | 10µM* | 3% | -11% | 0% | -11% | u
O=c1c2ccccc2c(C=Nc2ccccc2O)c(O)n1-c1nccs1 | -14% | 15% | -9% | -4% | -21% | u
COc1ccc(/C=C/C(=O)C2C(=O)C=C(C)OC2=O)cc1O (stereo unspecified) | 25µM* | 16% | 10% | -3% | u | -2%
C=CCSc1nc2c(N)ncnc2n1[C@@H]1O[C@H](CO)[C@@H](O)[C@@H]1O | x | 0%[14.2 µM] | x | x | x | x
FC(F)(F)c1ccccc1-c1nc(Nc2ccncc2)c2ccccc2n1 | -11% | 3% | 3% | 3% | u | u
Cc1cc(-c2csc(NCc3ccccc3)n2)c(C)n1C | u | 86% | -9% | 5% | u | -14%
CCCCC/C=C\C/C=C\C/C=C\CCCCCCC(=O)NCCc1ccc(O)c(O)c1 | -8% | 5% | 5% | -2% | -18% | 5%
CNC(=O)C1(C(F)(F)F)C/C(=C\Cc2ccccc2)CCCO1 (stereo unspecified) | x | x | 2% | -1% | x | x
C=CCSc1nnc2nc3[nH]c4c(C)cccc4c3nn12 | 16µM* | 34% | 0% | -7% | -15% | 8%
O=C1C=C(N2CCN(C3=CC(=O)CCC3)CC2)CCC1 | 25µM* | -7% | -4% | 0% | -26% | u
COc1ccc(N/N=C(\C=N\O)C(=O)c2ccc(OC)cc2)cc1 | 13µM* | -1% | 5% | -4% | u | 16%
CC1=C/C(=N\OS(=O)(=O)c2ccccc2)C(C(C)C)=CC1=O | 10µM* | -1% | -6% | 2% | -26% | u
Cc1ccc2nc(-c3c[nH]c4ccccc34)c(Nc3ccc(F)cc3)n2c1 | -11% | x | -8% | 1% | 5µM*[quencher] | u
CCC[C@H](NC(=O)[C@H](CC(C)C)N(C)C(=O)CNC(=O)[C@@H](NC(=O)[C@H](Cc1ccccc1)NC(=O)[C@H](CCCCN)NC(=O)[C@@H](N)CC(=O)O)C(C)C)C(N)=O | x | x | -1% | -1% | x | x
